Source: PubChem BioAssay (Tox21)
“And” between values parts separate entries of the source, which are not always exact repeats. Equal values may be shown once. Records with an inconclusive call do not appear. Some compounds were tested as several samples or in several runs, with calls that do not always agree. The source made the active and inactive calls. Unless noted, the call rests on the fitted dose curve; in most records, active means well fitted curve in the direction sought with a large enough effect in the repeat runs; inconclusive means weak or mixed curves; inactive means no such curve, though single readings can be large; an effect the other way counts as inactive or inconclusive.

Experiments:
[1] = qHTS assay to identify aromatase inhibitors - cell viability counter screen (AID 743084);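 further: cells stimulated with testosterone during compound exposure; nearly all actives have a fitted effect of over 55% in size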
[2] = biological target: Aryl hydrocarbon receptor (Homo sapiens) (UniProt P35869); experiment: qHTS assay to identify small molecule that activate the aryl hydrocarbon receptor (AhR) signaling pathway (AID 743085); further: nearly all actives have a fitted effect of over 15% in size;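 on activation: HG2L7.5c1 human HepG2 liver cells with stably integrated DRE-driven firefly reporter; series mostly up to about 70 µM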
Summary of the method: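 Reporter assay in engineered HepG2 line HG2L7.5c1, whose plasmid carries twenty dioxin responsive elements upstream of firefly luciferase. Treatment lasted 24 h at 37C; ONE-Glo luminescence gauged induction.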

[3] = qHTS assay to identify small molecule that activate the aryl hydrocarbon receptor (AhR) signaling pathway - cell viability counter screen (AID 743086); further: nearly all actives have a fitted effect of over 45% in size
Summary of the method: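 HepG2-AhR-luc (HG2L7.5c1) cells, 4000/well, were preincubated 5 h at 37C, exposed to compound in qHTS format for 24 hr at 37C, then given CellTiter-Fluor for 30 min; viability was read as fluorescence in the reporter wells.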

[4] = biological target: Peroxisome proliferator-activated receptor gamma (Homo sapiens) (UniProt P37231); experiment: qHTS assay to identify small molecule agonists of the peroxisome proliferator-activated receptor gamma (PPARg) signaling pathway (AID 743094; active means well fitted activation curve with a large enough effect in the signal ratio in the repeat runs, not every such curve was filed as active; the % refers to the signal ratio)
Summary of the method: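 HEK293H PPARg-bla cells, 5 h settle at 37C/5% CO2; compound (DMSO) 17 h, 37C; B/G FRET substrate 1 h RT; fluorescence intensity read-out. qHTS format.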

[5] = qHTS assay to identify small molecule antagonists of the peroxisome proliferator-activated receptor gamma (PPARg) signaling pathway - cell viability counter screen (AID 743194); details: Potency: co-treated with 50 nM rosiglitazone unless noted; further: nearly all actives have a fitted effect of over 55% in size
Summary of the method: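 PPARg-UAS-bla HEK293H cells were plated, rested 5 h at 37 C, then treated with compounds plus rosiglitazone (50 nM final) for 17 h at 37 C; viability was then read by CellTiter-Glo luminescence after 30 min at room temperature.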

[6] = qHTS assay for small molecule agonists of the antioxidant response element (ARE) signaling pathway (AID 743202; active means well fitted activation curve with a large enough effect in the signal ratio in the repeat runs, not every such curve was filed as active; the % refers to the signal ratio)
Summary of the method: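 Following a 16 h, 37 C exposure of reporter HepG2 cells (ARE-driven beta-lactamase, 2,000 cells/well) to compounds, FRET substrate was applied for 2 h at room temperature and fluorescence intensity recorded.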

[7] = qHTS assay for small molecule agonists of the antioxidant response element (ARE) signaling pathway - cell viability counter screen (AID 743203; calls by dose curve; further: nearly all actives have a fitted effect of over 55% in size)
Summary of the method: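 Luminescence read-out (CellTiter-Glo, 30 min at room temperature) measured cell viability in the same wells as the ARE beta-lactamase reporter. HepG2 ARE-bla cells were treated with compounds for 16 hrs at 37C/5% CO2.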

[8] = qHTS assay for small molecule activators of the heat shock response signaling pathway - cell viability counter screen (AID 743209); further: nearly all actives have a fitted effect of over 50% in size
Summary of the method: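 HSE-bla HeLa; 1500 cells/well; overnight 37 C, 5% CO2; compound 5 h 37 C; LiveBLAzer B/G substrate 2.5 h RT; CellTiter-Glo 30 min RT; luminescence.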

[9] = biological target: Peroxisome proliferator-activated receptor gamma (Homo sapiens) (UniProt P37231); experiment: qHTS assay to identify small molecule antagonists of the peroxisome proliferator-activated receptor gamma (PPARg) signaling pathway (AID 743191; calls by dose curve; further: nearly all actives have a fitted effect of over 30% in size)
Summary of the method: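 GeneBLAzer PPARg UAS-bla HEK293H cells carrying a UAS-driven beta-lactamase reporter were plated at 3000 cells/well, preincubated 5 h at 37C, then given compound for 17 h at 37C; LiveBLAzer B/G FRET substrate was read after 1 h at room temperature.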

[10] = qHTS assay for small molecule activators of the heat shock response signaling pathway (AID 743210; active means well fitted activation curve with a large enough effect in the signal ratio in the repeat runs, with a control signal flat, not every such curve was filed as active; the % refers to the signal ratio; on activation: series mostly up to about 63 µM)
Summary of the method: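 Heat shock element–beta-lactamase HeLa reporter cells; qHTS with compounds for 5 h at 37 C; detection by FRET substrate fluorescence after 2.5 h at RT.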

Measured: Potency
Potency means the concentration at half of the fitted maximal effect.

Chain of Aryl hydrocarbon receptor (Homo sapiens) (P35869 whole entry, looked up): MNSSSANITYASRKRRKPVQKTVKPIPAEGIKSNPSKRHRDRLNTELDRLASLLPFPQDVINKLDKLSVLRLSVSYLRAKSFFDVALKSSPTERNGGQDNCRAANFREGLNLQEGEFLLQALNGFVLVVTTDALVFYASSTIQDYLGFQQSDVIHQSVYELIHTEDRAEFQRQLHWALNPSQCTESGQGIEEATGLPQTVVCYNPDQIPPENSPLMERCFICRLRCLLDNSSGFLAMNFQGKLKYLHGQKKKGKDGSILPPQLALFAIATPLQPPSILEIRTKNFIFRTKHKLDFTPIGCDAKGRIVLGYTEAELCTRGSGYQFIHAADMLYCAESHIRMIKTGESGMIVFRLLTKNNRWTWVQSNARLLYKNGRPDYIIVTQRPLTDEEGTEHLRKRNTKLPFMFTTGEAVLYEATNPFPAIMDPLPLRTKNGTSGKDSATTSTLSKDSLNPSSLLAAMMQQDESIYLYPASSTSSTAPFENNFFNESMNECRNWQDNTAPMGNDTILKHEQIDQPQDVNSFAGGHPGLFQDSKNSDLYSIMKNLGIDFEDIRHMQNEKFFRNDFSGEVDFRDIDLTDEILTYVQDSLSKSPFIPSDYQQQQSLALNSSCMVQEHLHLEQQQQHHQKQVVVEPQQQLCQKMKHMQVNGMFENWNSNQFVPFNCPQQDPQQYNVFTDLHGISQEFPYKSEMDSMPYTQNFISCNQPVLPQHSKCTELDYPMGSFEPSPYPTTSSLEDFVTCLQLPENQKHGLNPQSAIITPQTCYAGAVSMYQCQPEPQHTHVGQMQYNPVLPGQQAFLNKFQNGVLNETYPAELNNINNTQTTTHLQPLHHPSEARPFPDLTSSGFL
Chain of Peroxisome proliferator-activated receptor gamma (Homo sapiens) (P37231 whole entry, looked up): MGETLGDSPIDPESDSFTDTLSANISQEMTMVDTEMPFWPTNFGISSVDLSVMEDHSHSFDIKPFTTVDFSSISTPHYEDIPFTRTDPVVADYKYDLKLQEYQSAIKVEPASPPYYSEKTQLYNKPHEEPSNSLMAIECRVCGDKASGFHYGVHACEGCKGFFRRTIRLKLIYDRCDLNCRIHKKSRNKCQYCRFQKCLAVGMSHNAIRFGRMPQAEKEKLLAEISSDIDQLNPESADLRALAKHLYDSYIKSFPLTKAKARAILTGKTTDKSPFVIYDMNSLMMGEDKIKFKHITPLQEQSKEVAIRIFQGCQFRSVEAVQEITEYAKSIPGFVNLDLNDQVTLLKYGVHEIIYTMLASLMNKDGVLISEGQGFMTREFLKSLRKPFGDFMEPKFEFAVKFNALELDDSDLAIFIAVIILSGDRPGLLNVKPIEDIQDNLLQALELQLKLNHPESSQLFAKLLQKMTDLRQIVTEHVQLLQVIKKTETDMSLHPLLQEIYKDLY

CCCCC(CC)COC(=O)OOC(C)(C)C (stereo not given)
active: [8] 49 µM
not listed: [9] | [10]
inactive: all other assays above

CC1CCCC1
active: [9] 21.5 µM | [8] 12.1 µM
inactive: [1] | [2] | [3] | [4] | [7]

CN(C)c1ccc(N)cc1
active: [1] 66.9 µM | [2] 18.9 µM | [3] 66.9 µM
not listed: [6] | [9]
inactive: all other assays above

CCCCN(CCCC)C(=S)S
not listed: [9] | [10]
inactive: all other assays above

O=[N+]([O-])c1ccc(CCl)cc1
not listed: [6] | [9]
inactive: all other assays above

N#CSCc1ccccc1
not listed: [9]
inactive: all other assays above

ClC1=C(Cl)[C@]2(Cl)[C@@H]3[C@H]4C[C@H]([C@@H]5O[C@H]45)[C@@H]3[C@@]1(Cl)C2(Cl)Cl
active: [10] 51.8 µM
not listed: [6] | [9]
inactive: all other assays above

NC(=O)C(Cl)Cl
not listed: [4]
inactive: all other assays above

CCCCc1ccccc1
inactive: [1] | [2] | [3] | [4] | [7] | [8]

c1csc(-c2ccc(-c3cccs3)s2)c1
active: [2] 24.3 µM | [4] 21.9 µM | [6] 2.73 µM
not listed: [9] | [10]
inactive: all other assays above

N#Cc1ccc(N(CC(N)=O)CC(F)(F)F)cc1C(F)(F)F
active: [4] 0.692 µM
not listed: [9]
inactive: all other assays above

ClCBr
not listed: [5] | [6]
inactive: all other assays above

CCCCC(CC)COC(=O)c1ccccc1C(=O)OCC(CC)CCCC (stereo not given)
inactive: [1] | [2] | [3] | [4] | [7]

CC(C)N(C(=O)SC/C(Cl)=C/Cl)C(C)C
not listed: [9]
inactive: all other assays above

CCC(C)Nc1c([N+](=O)[O-])cc(C(C)(C)C)cc1[N+](=O)[O-] (stereo not given)
not listed: [5] | [6] | [10]
inactive: all other assays above

CC(=O)C(Cl)C(=O)N(C)C (stereo not given)
not listed: [5] | [6] | [9]
inactive: all other assays above

CCOC(=O)CCN(SN(C)C(=O)Oc1cccc2c1OC(C)(C)C2)C(C)C
not listed: [9] | [10]
inactive: all other assays above

CCOC(=O)Cc1ccccc1
not listed: [9]
inactive: all other assays above

CNC(=O)Oc1cc(C)cc(C(C)C)c1
not listed: [6] | [9]
inactive: all other assays above

CC(C)(C)c1ccc(OP(=O)(Oc2ccccc2)Oc2ccccc2)cc1
inactive: [1] | [2] | [3] | [4] | [7] | [10]

CC(C)C(Br)C(=O)NC(N)=O (stereo not given)
not listed: [6] | [9]
inactive: all other assays above

Cc1nn(-c2cc(NS(C)(=O)=O)c(Cl)cc2Cl)c(=O)n1C(F)F
not listed: [5] | [6] | [9]
inactive: all other assays above

Clc1ccc(C(c2ccc(Cl)cc2)C(Cl)Cl)cc1
active: [5] 24.9 µM and 38.9 µM | [7] 54.5 µM | [8] 49 µM
inactive: [1] | [2] | [3] | [4]

ClC1=C(Cl)[C@]2(Cl)[C@H]3[C@H]([C@@H]4C=C[C@H]3C4)[C@@]1(Cl)C2(Cl)Cl
inactive and 24.5 µM (active): [8]
inactive and 54.5 µM (active): [7]
not listed: [5] | [9]
inactive: all other assays above

C[C@H]1[C@H](c2ccc(Cl)cc2)SC(=O)N1C(=O)NC1CCCCC1
not listed: [6] | [9] | [10]
inactive: all other assays above

ClC1(Cl)C2(Cl)C3(Cl)C4(Cl)C(Cl)(Cl)C5(Cl)C3(Cl)C1(Cl)C5(Cl)C24Cl (stereo not given)
not listed: [6] | [9]
inactive: all other assays above
